Source: PubChem BioAssay AID651599 (National Center for Advancing Translational Sciences (NCATS), 2012)
Inconclusive results are not listed. The source made the active and inactive calls. The call rests on the fitted dose curve; in most records, active means well fitted inhibition curve with a large enough effect; inconclusive means small, poorly fitted or top-dose-only effect; inactive means no such curve, though single readings can be large or run the other way.

These molecules were tested against Tumor susceptibility gene 101 protein (Homo sapiens) (UniProt Q99816) (assay: qHTS Assay for Iinhibitors of HIV-1 Budding by Blocking the Interaction of PTAP/TSG101: Hit Validation in TR assay). Details: Tsg101 binding domain + Texas Red-labeled PTAP peptide, fluorescence polarization, 20 min; series mostly up to 57.5 µM; activity change, negative = inhibition: at the top concentration.
Description: Stages of the HIV-1 replication cycle, specifically virus assembly and release, provide underexploited targets for the development of novel antiviral inhibitors. The late stages of HIV-1 replication are mediated by the Gag precursor protein, Pr55Gag. Expression of Pr55Gag is both necessary and sufficient for the production of virus-like particles from Gag-expressing cells. The Gag protein hijacks key host proteins involved in endocytic machinery of the host cell to promote endosomal processing and viral budding. The budding process requires a direct interaction between a […] (PTAP) motif in the p6 domain of Gag and the cellular endosomal sorting protein known as Tsg101. In this way, the Gag PTAP motif promotes the host cells to recruit viral particles to the plasma membrane where the new viral particles are released, effectively turning the host cells into viral factories. A fluorescence anisotropy assay has been developed to quantitatively measure the PTAP-Tsg101 interaction which can be used to screen for inhibitors of this interaction.
This hit validation assay is similar to the primary assay but uses the Texas Red label instead of FITC.
NIH Molecular Libraries Probe Production Network [MLPCN]
NIH Chemical Genomics Center [NCGC]
PI Name: Dr. Eric Freed, NCI
Two uL of the Tsg101 binding domain in buffer (10 mM HEPES pH 7.5; 0.15 M NaCl, 0.01% Tween 20; 3 mM EDTA;0.1 mM TCEP) was dispensed into Greiner black MB 1536-well plates (final concentration 10 uM). Then, 23 nL of compounds or DMSO were delivered to each well using a pin tool. Finally, 2 uL of a TR-labeled peptide containing the PTAP motif (1) in the same buffer was dispensed (50 nM final concentration) and the binding was allowed to proceed for 20 min. at r.t. Fluorescent polarization was determined using TR excitation and polarized emission filters on a Perkin Elmer Viewlux.
Keywords: Tsg101, PTAP, Gag, HIV, fluorescent polarization, MLSMR, MLPCN, NIH Roadmap, qHTS, NCGC
On the % scale 0 is the no-effect control and ±100 the full control effect; potency means the concentration at half of the fitted maximal effect.

Sequence of Tumor susceptibility gene 101 protein (Homo sapiens) (Q99816 whole entry, looked up, the tested form may be a part): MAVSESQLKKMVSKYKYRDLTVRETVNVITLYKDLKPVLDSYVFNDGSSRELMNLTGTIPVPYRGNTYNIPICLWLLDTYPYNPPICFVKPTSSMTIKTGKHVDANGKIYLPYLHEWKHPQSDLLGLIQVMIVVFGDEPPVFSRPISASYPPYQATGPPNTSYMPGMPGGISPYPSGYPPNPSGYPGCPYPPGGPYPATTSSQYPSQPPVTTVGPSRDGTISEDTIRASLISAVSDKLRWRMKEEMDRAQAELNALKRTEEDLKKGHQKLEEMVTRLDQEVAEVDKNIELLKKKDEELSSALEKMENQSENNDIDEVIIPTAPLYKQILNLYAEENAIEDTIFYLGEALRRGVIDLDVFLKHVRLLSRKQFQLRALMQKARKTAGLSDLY

Compound | activity change, negative = inhibition | Potency
CN1CCN(c2ccc([N+](=O)[O-])c3no[n+]([O-])c23)CC1 | -24.5% (inactive) | 
CCOC(=O)c1c(/N=C/c2c(O)n(-c3ccccc3F)c(=S)[nH]c2=O)sc2c1CCCC2 | -9.37% (inactive) | 
CC1=C[C@@H]2c3cccc4[nH]cc(c34)C[C@H]2N(C)C1 | -10.5% (inactive) | 
CCN(CC)C(=O)Cn1cc(C=C2C(=O)N(C)C(=O)N(C)C2=O)c2ccccc21 | -8.32% (inactive) | 
CC1=NCCc2c1[nH]c1cc(O)ccc21 | 14.7% (inactive) | 
N#CC(C#N)=Cc1ccc(-c2ccccc2F)o1 | -14.9% (inactive) | 
CCOC(=O)[C@]1(C#N)[C@@H]2C=CC(C(C)=O)=CN2[C@@H](C(N)=O)[C@@H]1c1ccsc1 | 54.4% (inactive) | 
COc1cccc2c1C(=O)c1c(O)c3c(c(O)c1C2=O)CC(O)(C(C)=NO)CC3OC1CC(N)C(O)C(C)O1 (stereo unspecified) | -4.88% (inactive) | 
C=CCN1CCC2(C)c3cc(O)ccc3CC1C2C (stereo unspecified) | -6.86% (inactive) | 
CC(C)C[C@H]1C(=O)N2CCCC2[C@]2(O)O[C@](NC(=O)[C@@H]3C=C4c5cccc6[nH]cc(c56)CC4N(C)C3)(C(C)C)C(=O)N12 (stereo partly specified) | 11.2% (inactive) | 
N#CCN1CCN(c2ccc(C(F)(F)F)cc2)CC1 | -12.3% (inactive) | 
CN1/C(=C\C=C2C(=O)NC(=S)NC2=O)C(C)(C)c2ccccc21 | 17% (inactive) | 
Nc1cc2nc3ccccc3nc2cc1N | -20.2% (inactive) | 
CC(C)C[C@H]1C(=O)N2CCC[C@H]2[C@]2(O)O[C@](NC(=O)[C@@H]3C=C4c5cccc6[nH]cc(c56)C[C@H]4N(C)C3)(C(C)C)C(=O)N12 | 23.6% (inactive) | 
CCN(CC)c1ccc(N=Cc2c(O)n(-c3ccc(OC)cc3)c(=O)[nH]c2=O)cc1 | 2.78% (inactive) | 
CN1CC=C2C(C#N)=C(N)C(C#N)(C#N)C(c3ccncc3)C2C1 (stereo unspecified) | -13.5% (inactive) | 
C#CCN1C(=O)S/C(=C\c2ccc(N3CCOCC3)cc2C)C1=O | -9.29% (inactive) | 
Nc1ccc2nonc2c1[N+](=O)[O-] | -5.71% (inactive) | 
O=[N+]([O-])c1ccc(NCc2ccccc2)c2nonc12 | -2.23% (inactive) | 
O=c1cc(C(F)(F)F)c2cc3c4c(c2o1)CCCN4CCC3 | 12.3% (inactive) | 
Cc1cc(N2CCCC2)ccc1C=C(C#N)C#N | 61.5% (inactive) | 
O=C1NC(=O)N(c2ccc(F)cc2)C(=O)/C1=C/c1ccc2c(c1)CCCN2Cc1ccccc1 | 2.12% (inactive) | 
CCOC(=O)C1CCCN(c2ccc([N+](=O)[O-])c3nonc23)C1 (stereo unspecified) | -2.58% (inactive) | 
COc1ccc(N2C(=O)NC(=O)/C(=C\c3cn(C)c4ccccc34)C2=O)cc1 | -82.3% (inactive) | 
Nc1ccc2ccc3cccc[n+]3c2c1 |  | 16.3 µM (active)
CN1Cc2c(c(C#N)c(N)n(C)c2=S)CC1(C)C | 24.8% (inactive) | 
